Source: PubChem BioAssay (NCATS)
“And” between values parts separate entries of the source, which are not always exact repeats. Equal values may be shown once. Results filed as inconclusive are left out. Where a call stands in place of a potency, no number is given. Unmarked numbers belong to inactive results. The source made the active and inactive calls. Calls follow the shape of the dose curve; as a rule, active = well fitted curve in the direction sought with a large enough effect; inconclusive = small, poorly fitted or top-dose-only effect, or another doubt; inactive = no such curve, though single readings can be large; an effect the other way counts as inactive or inconclusive. *1 amine or outer side, *2 acyl side, *3 side chain or, on linkers, in order; H or OH if unused. Where a SMILES comes first, the peptide text is derived from it. Bridges are numbered along the chain shown (N, C = ends). [ ]: non-standard residue; d: D form. The star is where a group is joined. pTerphenylCO(4''-OnC5H11) = CCCCCOc1ccc(-c2ccc(-c3ccc(C(=O)*)cc3)cc2)cc1; Orn(4R-OH,5R-OH) = O=C([C@H](C[C@@H](O)[C@@H](O)N[*:3])N[*:1])[*:2]; hTyr(3S-OH,4S-OH) = N[C@H](C(=O)O)[C@H](O)[C@@H](O)c1ccc(O)cc1; Pro(3S-OH,4S-Me) = C[C@H]1CN[C@H](C(=O)O)[C@H]1O; Hyp = O=C(O)[C@@H]1C[C@@H](O)CN1

How the values were obtained:
[1] = P-glycoprotein substrates identified in KB-3-1 adenocarcinoma cell line, qHTS therapeutic library screen (AID 1346986); conditions: KB-3-1 parental cells viability, CellTiter-Glo, 72 h; series mostly up to 44.5 µM; also: nearly all actives have a fitted effect of over 60% in size;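 also: potency is for cytotoxicity meaning loss of cell viability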
How it was run: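 Cells seeded 500/well in DMEM/10% FCS; compounds pinned in dose-response; 72 h incubation; CellTiter-Glo added, 5 min, luminescence. KB-8-5-11 run ±tariquidar to test reversal of P-gp resistance.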

[2] = P-glycoprotein substrates identified in KB-8-5-11 adenocarcinoma cell line, qHTS therapeutic library screen (AID 1346987); conditions: KB-8-5-11 (P-gp overexpressing) viability, CellTiter-Glo, 72 h; series mostly up to 44.5 µM; also: nearly all actives have a fitted effect of over 65% in size
How it was run: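 Steps: plate 500 KB-8-5-11 cells/well in DMEM + 10% FCS (colchicine removed); pin compounds in dose-response; incubate 72 h, 37 degree C, 5% CO2; add CellTiter-Glo, 5 min; read luminescence.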
Potency is read from the fitted curve at half-maximal effect.

CCOc1ccc(-n2c(C(C)N(Cc3cccnc3)C(=O)Cc3ccc(F)c(C(F)(F)F)c3)nc3ncccc3c2=O)cc1 (stereo not given)
Potency [1]: inactive
Potency [2]: inactive

COc1cc(O)c2c(c1)/C=C/C[C@H](O)[C@H](O)C(=O)/C=C\C[C@H](C)OC2=O
Potency [1]: 6.51 µM (active)
Potency [2]: 9.2 µM (active) and 8.2 µM (active)

CC1OC(=O)C[C@@H]2C(C(=O)O)=CO[C@@H](O[C@H]3O[C@H](CO)[C@@H](O)[C@H](O)[C@H]3O)[C@H]12 (stereo not given in full)
Potency [1]: inactive
Potency [2]: inactive

COc1cc(OC)c2c(=O)[nH]c(-c3cc(C)c(OCCO)c(C)c3)nc2c1
Potency [1]: inactive
Potency [2]: inactive

COc1ccc(C2=NC(c3ccc(Cl)cc3)C(c3ccc(Cl)cc3)N2C(=O)N2CCNC(=O)C2)c(OC(C)C)c1 (stereo not given)
Potency [1]: inactive
Potency [2]: inactive

C=C1CCC2[C@](C)(CCC[C@@]2(C)C=O)[C@H]1CC/C(C)=C/CO (stereo not given in full)
Potency [1]: inactive
Potency [2]: inactive

C/C=C(/C=C(C)/C=C/C=C/C=C(\C)C(=O)C12OC1C(O)(CCO)NC2=O)C(=O)OC (stereo not given)
Potency [1]: inactive
Potency [2]: inactive

CC1=CC2/C=C(\C)CCC(O)C/C=C/C(=O)OC23C(=O)NC(CC(C)C)C3C1C (stereo not given)
Potency [1]: inactive
Potency [2]: inactive

CC1(C)CC[C@]2(C(=O)O[C@@H]3O[C@H](CO)[C@@H](O)[C@H](O)[C@H]3O)CC[C@]3(C)C(=CCC4[C@@]5(C)CC[C@H](O[C@@H]6O[C@H](C(=O)O)[C@H](O)[C@H](O)[C@H]6O)C(C)(C)C5CC[C@]43C)[C@@H]2C1 (stereo not given in full)
Potency [1]: inactive
Potency [2]: inactive

CCC/C=C/C(=O)O[C@H]1CC(C)(C)CC2[C@@]13[C@H](O)C[C@]1(C)[C@@]2(CCC2[C@@]4(C)CC[C@H](O[C@@H]5O[C@H](C(=O)O)[C@@H](O)[C@H](O[C@@H]6O[C@H](CO)[C@H](O)[C@H](O)[C@H]6O[C@@H]6O[C@@H](C)[C@H](O)[C@@H](O)[C@H]6O[C@@H]6OC[C@](O)(CO)[C@H]6O)[C@H]5O[C@@H]5O[C@H](CO)[C@H](O)[C@H](O)[C@H]5O)C(C)(C)C4CC[C@]21C)O[C@H]3O (stereo not given in full)
outcome [1]: inactive [at 9.29 µM]
outcome [2]: inactive [at 9.29 µM]

Nc1nc2c(nc(Br)n2[C@@H]2O[C@@H]3COP(=O)(O)O[C@H]3[C@H]2O)c(=O)[nH]1
Potency [1]: inactive
Potency [2]: inactive

CCC(C)C1NC(=O)C(Cc2ccccc2)NC(=O)C(CCCCCC(=O)C(O)CO)NC(=O)C2CCCCN2C1=O (stereo not given)
Potency [1]: inactive
Potency [2]: inactive

C=C(C)C1CCC2(C(=O)O)CCC3(C)C(CCC4C5(C)C(C=O)C(O)C(C)(C)C5CCC43C)C12 (stereo not given)
Potency [1]: inactive
Potency [2]: inactive

CC(=O)O[C@@H]1CC2C(C)(C)C(=O)C=C[C@]2(C)C2CC[C@@]3(C)[C@H](c4ccoc4)OC(=O)[C@H]4O[C@]43[C@@]21C (stereo not given in full)
Potency [1]: inactive
Potency [2]: inactive

Cn1ncc(Cl)c1-c1cc(C(=O)N[C@H](CN)Cc2ccc(F)c(F)c2)oc1Cl
Potency [1]: 11.6 µM (active)
Potency [2]: 16.4 µM (active)

COc1cccc(CN(C(=O)CC(C)(C)C)[C@H]2C[C@H](C(=O)N3CCNCC3)N(Cc3ccc4c(c3)OCO4)C2)c1
Potency [1]: inactive
Potency [2]: inactive

C=C1C(=O)O[C@@H]2/C=C(/C)[C@@H](OC(C)=O)C/C=C(\C)C[C@@H](OC(=O)/C(=C/CO)CO)[C@@H]12
Potency [1]: inactive
Potency [2]: inactive

C[C@H](Nc1cc2c(-c3ccc4c(c3)OCO4)noc2cn1)c1ccccc1
Potency [1]: inactive
Potency [2]: inactive

COCCCNC(=O)c1ccc(Cn2c(=O)c3ccccc3n(Cc3ccc(C(C)C)cc3)c2=O)cc1
Potency [1]: inactive
Potency [2]: inactive

C=C[C@]1(C)C[C@H](O)[C@H]2C(=C)C(=O)O[C@@H]2[C@H]1C(=C)CO
Potency [1]: inactive
Potency [2]: inactive

CCCCCOc1ccc(-c2ccc(-c3ccc(C(=O)N[C@H]4C[C@@H](O)[C@@H](O)NC(=O)[C@@H]5[C@@H](O)[C@@H](C)CN5C(=O)[C@H]([C@@H](C)O)NC(=O)[C@H]([C@H](O)[C@@H](O)c5ccc(O)cc5)NC(=O)[C@@H]5C[C@@H](O)CN5C(=O)[C@H]([C@@H](C)O)NC4=O)cc3)cc2)cc1 ({pTerphenylCO(4''-OnC5H11)}-[Orn(4R-OH,5R-OH)]T[Hyp][hTyr(3S-OH,4S-OH)]T[Pro(3S-OH,4S-Me)]; lactam 1-C)
Potency [1]: inactive
Potency [2]: inactive

CN1CCN(c2ccc(-c3cccc(CN4CCOCC4)c3)cc2NC(=O)c2c[nH]c(=O)cc2C(F)(F)F)CC1
Potency [1]: inactive
Potency [2]: inactive

C=C1C(=O)OC2CC3(C)C(O)C(=O)C=C(C)C3CC12 (stereo not given)
Potency [1]: inactive
Potency [2]: inactive

COC1=CC(=O)C=C(C)C12Oc1c(Cl)c(OC)cc(OC)c1C2=O (stereo not given)
Potency [1]: inactive
Potency [2]: inactive

C=C1C(OC2OC(CO)C(O)C(O)C2O)CC2C(C)(C)C(O)CCC2(C)C1CC/C(C)=C\COC(=O)CC(=O)O (stereo not given)
Potency [1]: inactive
Potency [2]: inactive

COc1cc2c(cc1O)C1(Cc3ccc4c(c3C1O)OCO4)[N+](C)([O-])CC2 (stereo not given)
Potency [1]: inactive
Potency [2]: inactive

C[C@@H]1O[C@@H](O[C@H]2CC[C@@]3(C)C(CC[C@]4(C)C3CC=C3[C@@H]5CC(C)(C)CC[C@]5(C(=O)O[C@@H]5O[C@H](CO)[C@@H](O)[C@H](O)[C@H]5O)CC[C@]34C)[C@]2(C)CO)[C@H](O)[C@H](O[C@@H]2O[C@H](CO)[C@@H](O)[C@H](O)[C@H]2O)[C@H]1O (stereo not given in full)
outcome [1]: inactive [at 9.29 µM]
activity change, negative = cytotoxicity [2]: 3.4% [at 9.29 µM]

C[C@H](Nc1ncnc2nc[nH]c12)c1cc2cccc(Cl)c2c(=O)n1-c1ccccc1
Potency [1]: 20.6 µM (active)
Potency [2]: inactive

NC(=O)c1cccc2[nH]c(-c3ccc(C4CCCN4)cc3F)nc12 (stereo not given)
Potency [1]: inactive
Potency [2]: inactive

N#Cc1cc(-c2ccnc(Nc3ccc(N4CCOCC4)cc3)n2)ccc1OC1CCOCC1
Potency [1]: 13 µM (active)
Potency [2]: 16.4 µM (active)

Nc1nc(OCc2cc(Br)cs2)c2[nH]cnc2n1
Potency [1]: inactive
Potency [2]: inactive

COc1cc2ncnc(Nc3cccc(I)c3)c2cc1OC
Potency [1]: 6.51 µM (active)
Potency [2]: 5.8 µM (active)

CC(=O)C=C=C1C(C)(C)CC(O)CC1(C)O[C@@H]1O[C@H](CO[C@H]2OC[C@](O)(CO)[C@H]2O)[C@@H](O)[C@H](O)[C@H]1O (stereo not given in full)
Potency [1]: inactive
Potency [2]: inactive

CC1(C)CC[C@]2(C(=O)O)[C@H](O)C[C@]3(C)C(=CCC4[C@@]5(C)CC[C@H](O[C@@H]6O[C@H](CO[C@@H]7OC[C@H](O)[C@H](O)[C@H]7O[C@@H]7OC[C@H](O)[C@H](O)[C@H]7O)[C@@H](O)[C@H](O)[C@H]6O)C(C)(C)C5CC[C@]43C)[C@@H]2C1 (stereo not given in full)
outcome [1]: inactive [at 9.29 µM]
outcome [2]: inactive [at 9.29 µM]

CC1(C)C2CCC(CO[C@@H]3O[C@H](CO[C@@H]4OC[C@](O)(CO)[C@H]4O)[C@@H](O)[C@H](O)[C@H]3O)C1C2 (stereo not given in full)
Potency [1]: inactive
Potency [2]: inactive

Cc1c(F)ccc(C(=O)Nc2cc([N+](=O)[O-])ccc2N2CCN(C)CC2)c1Cl
Potency [1]: inactive
Potency [2]: inactive

COc1ccc(-c2ccc3c(N4CCOCC4C)nc(N4CCOCC4C)nc3n2)cc1CO (stereo not given)
Potency [1]: 0.0731 µM (active)
Potency [2]: 0.0731 µM (active)

CC(C)C[C@@H](N)C(=O)N[C@H]1C(=O)N[C@@H](CC(N)=O)C(=O)N[C@H]2C(=O)N[C@H]3C(=O)N[C@H](C(=O)N[C@H](C(=O)O)c4cc(O)cc(O)c4-c4cc3ccc4O)[C@H](O)c3ccc(c(Cl)c3)Oc3cc2cc(c3O[C@@H]2O[C@H](CO)[C@@H](O)[C@H](O)[C@H]2O[C@H]2C[C@](C)(N)[C@H](O)[C@H](C)O2)Oc2ccc(cc2Cl)[C@H]1O
Potency [1]: inactive
Potency [2]: inactive

C=C1C(=O)OC2/C=C(\CO)CC/C=C(\C=O)C(O)C(OC(=O)C(C)CC)C12 (stereo not given)
Potency [1]: inactive
Potency [2]: inactive

CCC(C)/C=C(C)/C=C/C1=CC2=C(Cl)C(=O)C(C)(OC(C)=O)C(=O)C2(O)C(OC)O1 (stereo not given)
Potency [1]: inactive
Potency [2]: inactive

CC(=O)O[C@H]1CC[C@]2(C)[C@H]3CC[C@]4(C)Oc5oc(C)cc(=O)c5C[C@H]4[C@]3(C)CC[C@H]2C1(C)C
Potency [1]: inactive
Potency [2]: inactive

COc1cccc(OCCCN)c1-c1cc(Nc2cnc(C#N)cn2)n[nH]1
Potency [1]: 0.146 µM (active)
Potency [2]: 1.3 µM (active)

NC(=O)c1ccccc1Nc1ccnc(Nc2cccc(O)c2)n1
Potency [1]: 1.3 µM (active)
Potency [2]: 8.2 µM (active)

COC(CCc1ccc(O)cc1)CC(=O)CCc1ccc(O)cc1 (stereo not given)
Potency [1]: inactive
Potency [2]: inactive

C=CC(=O)Nc1cccc(Nc2nc(Nc3ccc(OCCOC)cc3)ncc2F)c1
Potency [1]: 11.6 µM (active)
Potency [2]: 7.31 µM (active)

C=C1CC[C@@H](O)[C@]2(C)CC[C@H]3C(=C)C(=O)O[C@@H]3[C@@H]12
Potency [1]: inactive
Potency [2]: inactive

CC(=O)c1c(C)cc2cccc(O)c2c1O[C@@H]1O[C@H](CO)[C@@H](O)[C@H](O)[C@H]1O
Potency [1]: inactive
Potency [2]: inactive

O=C(CSc1nc2ccccc2c(=O)n1-c1ccccc1)Nc1ccc2c(c1)CCC2
Potency [1]: inactive
Potency [2]: inactive

COc1ccc(C(=O)O[C@H]2C=COC=C3C=C4C(=O)N(C)C(=S)C(=O)N4[C@@H]32)cc1Oc1cc(C=O)ccc1O
Potency [1]: inactive
Potency [2]: inactive

O=C(O)CCc1nccc2c1[nH]c1ccccc12
Potency [1]: inactive
Potency [2]: inactive

CO[C@@H]1[C@H](O)CCC2(CO2)[C@H]1[C@@]1(C)O[C@@H]1CC=C(C)C (stereo not given in full)
Potency [1]: inactive
Potency [2]: inactive

C=C1CC[C@@H]2[C@](C)(CO)[C@H](O)CC[C@@]2(C)[C@@H]1CC(O)C1=CCOC1=O (stereo not given in full)
Potency [1]: inactive
Potency [2]: inactive

CC(=O)O[C@@H]1C2=C(O)C(=O)[C@](C)(OC(C)=O)C(=O)C2=CO[C@@]12O[C@@H](C)CC[C@H]2OC(C)=O
Potency [1]: inactive
Potency [2]: inactive

O=C([C@@H](Cc1cccc(C(F)(F)F)c1)NS(=O)(=O)c1cc(F)c2c(c1)CCNC2)N1CCCC1
Potency [1]: inactive
Potency [2]: inactive

C[C@H]1CC[C@@]2(OC1)O[C@H]1CC3[C@@H]4CC[C@@H]5C[C@@H](O[C@@H]6O[C@H](CO)[C@@H](O[C@@H]7O[C@H](CO[C@@H]8OC[C@@H](O)[C@H](O)[C@H]8O)[C@@H](O[C@@H]8O[C@H](CO)[C@H](O)[C@H](O)[C@H]8O)[C@H](O)[C@H]7O)[C@H](O)[C@H]6O)CC[C@]5(C)C4CC[C@]3(C)[C@H]1[C@@H]2C (stereo not given in full)
outcome [1]: inactive [at 9.29 µM]
activity change, negative = cytotoxicity [2]: 3.95% [at 9.29 µM]
